From PubChem
CYP2C9 act: CYP2C9 (human) activation; recombinant CYP2C9, luciferin-H conversion, luminescence; hits give high values; factor 1 = untreated enzyme, 0 = blocked; activation factor at 5 µM; 96,000 tested, 1.4% active;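 active means activation factor of 2 or more for CYP2C9 at a 5 µM dose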;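 further: 0 = sulfaphenazole-blocked wells and 1 = vehicle-only wells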
CYP2C19 inh: blocks human cytochrome P450 2C19 | AID 778 | inhibition, % at 5 µM | 96,000 tested, 21% active | CYP2C19 Supersomes, luciferin-H EGE luminescence, 30 min | P33261;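 active means CYP2C19 inhibition above a set limit at 5 µM in the primary screen, cut at about 50% in these data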;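 further: plate controls were negative control wells for no effect and 2.5 mM tranylcypromine positive control for full effect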
Target sequence (P33261 whole entry, looked up): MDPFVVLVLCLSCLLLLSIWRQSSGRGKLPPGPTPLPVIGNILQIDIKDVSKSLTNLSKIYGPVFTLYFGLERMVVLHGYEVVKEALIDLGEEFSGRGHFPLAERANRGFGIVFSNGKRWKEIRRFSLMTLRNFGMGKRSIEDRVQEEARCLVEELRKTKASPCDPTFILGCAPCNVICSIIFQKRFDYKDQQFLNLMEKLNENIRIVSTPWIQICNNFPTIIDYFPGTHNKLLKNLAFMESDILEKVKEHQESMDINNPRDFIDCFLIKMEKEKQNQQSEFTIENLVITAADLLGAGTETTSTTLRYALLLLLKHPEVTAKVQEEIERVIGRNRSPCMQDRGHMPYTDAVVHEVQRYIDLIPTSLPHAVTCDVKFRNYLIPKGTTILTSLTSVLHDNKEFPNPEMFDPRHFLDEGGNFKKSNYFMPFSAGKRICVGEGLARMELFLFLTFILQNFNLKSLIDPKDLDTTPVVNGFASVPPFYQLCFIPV
CYP2C9 inhib: human CYP2C9 inhibition | CYP2C9 Supersomes, luciferin-H conversion, luminescence | inhibition, % at 5 µM | 96,000 tested, 20% active | AID 777;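 active means blocking of liver enzyme CYP2C9 beyond about 50% at 5 µM, limit read from the data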
EphB4 ephrin blk: antagonists of human EphB4-ephrin-B2 interaction. inhibition, % at 7 µM. EphB4 LBD / TNYL-RAW-Alexa532 peptide, fluorescence polarization. AID 720. 97,000 tested, 0.15% active. P54760;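 active means inhibition above the screen-wide mean inhibition plus 3 SD, cut at about 15% in these data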;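 further: 0% = DMSO wells and 100% = excess unlabeled TNYL-RAW peptide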
CYP2C19 activ: activators of human cytochrome P450 2C19; P33261; recombinant CYP2C19, luciferin-H EGE luminescence; hits give high values; 0 = fully inhibited enzyme, 1 = untreated enzyme; activation factor at 5 µM; 96,000 tested, under 10 active;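 active means activation factor of at least 2 at 5 µM in the primary screen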;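 further: 0 = wells with 2.5 mM tranylcypromine and 1 = vehicle-only wells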
Starred values were filed as active, the others as inactive; . = not tested or not shown. Most compounds without a hit are left out; they make up all but 27% or so of the library.

SMILES	CYP2C9 act	CYP2C19 inh	CYP2C9 inhib	EphB4 ephrin blk	CYP2C19 activ
CCCCNC(=O)Nc1c(C(=O)OC)[nH]c2ccc(C)cc12	0.8	31	17	1	0.7
O=C1CC(C(=O)Nc2ccc(Br)cc2)C2(CCCC2)O1 (configuration not stated)	0.4	97*	61*	2	0
O=C(NCc1ccccc1)c1cccc(COc2ccccc2Cl)c1	0.9	18	6	7	0.8
Cc1cc(O)c(C(=O)c2ccccc2C(=O)O)cc1C	0.8	7	18	-16	0.9
COc1ccc2cc(C(c3nnnn3C(C)(C)C)N3CCc4ccccc4C3)c(=O)[nH]c2c1 (configuration not stated)	0.1	65*	94*	0	0.3
O=C(c1cnc2n(c1=O)CCS2)N1CCN(C(c2ccccc2)c2ccc(Cl)cc2)CC1 (configuration not stated)	0.6	62*	44	4	0.4
O=C(Nc1cccc(Cn2cccn2)c1)c1cc2c(s1)CCCC2	1.9	54*	-95	7	0.5
Cc1ccc(S(=O)(=O)N2CCCC(NC(=O)N3CCN(c4ccccc4)CC3)C2)cc1 (configuration not stated)	0.7	74*	32	3	0.3
Cn1cnnc1SCC(=O)c1c[nH]c2ccccc12	0.8	47	21	.	0.5
O=C(CC1NCCNC1=O)Nc1ccc2c(c1)OCCO2 (configuration not stated)	1	-9	-2	7	1.1
Cn1c(C(=O)NCCc2c[nH]c3ccccc23)cc2sccc21	1.2	54*	-23	-1	0.5
O=C(NCCCN1CCOCC1)c1ccc(CS(=O)(=O)Cc2ccccc2Cl)o1	1	4	3	-3	1
Cc1cc(C)c(S(=O)(=O)N2CCN(c3ccc([N+](=O)[O-])c(NCc4ccco4)c3)CC2)c(C)c1	0.5	37	53*	-2	0.6
COCCN1C(=O)N(c2cccc(C)c2)C(=O)C1CC(=O)Nc1ccc(F)cc1 (configuration not stated)	0.8	39	22	5	0.6
CN(C)CCCC(=O)c1ccc2c(c1)OCO2	1.1	-6	-10	7	1.1
CCc1ccc(NC2=NCC(=O)N2Cc2ccc3c(c2)OCO3)cc1	0.4	36	58*	.	0.6
O=C(C1CCCN(S(=O)(=O)c2cccnc2)C1)N1CCN(c2ccccn2)CC1 (configuration not stated)	0.4	9	63*	-8	0.9
Cc1cccc(N2CC(C(=O)OCC(=O)c3ccc(OC(=O)c4cccs4)cc3)CC2=O)c1C (configuration not stated)	0.2	71*	76*	0	0.3
COc1ccc(-c2nn(C)c3sc(C(=O)NCc4ccco4)cc23)cc1OC	1	-7	2	.	1.1
CCOC(=O)C1CCCN(C(=O)c2cc(=O)c3ccccc3o2)C1 (configuration not stated)	1.2	34	-23	3	0.7
COc1ccccc1CNC(=O)c1cc2sccc2n1C	1	28	-5	.	0.7
Nc1nc(C2CCCN2S(=O)(=O)c2ccc(Cl)cc2)cs1 (configuration not stated)	0.9	80*	11	-6	0.2
Cc1ccc(C)c(-c2nc3cc(N)ccc3o2)c1	0.8	28	17	.	0.7
CCCN1/C(=C2/SC(=S)N(CC)C2=O)C=Cc2ccccc21	0.9	37	8	-5	0.6
O=C(CN1CCCc2ccccc21)NC(=O)NCc1ccco1	0.5	69*	46	5	0.3
SMILES	CYP2C9 act	CYP2C19 inh	CYP2C9 inhib	EphB4 ephrin blk	CYP2C19 activ
O=C(O)CCc1ccc(-c2ccccc2)n1Cc1ccco1	0.5	63*	47	2	0.4
Cc1ccc(C(=O)Nc2ccc(O)c(C(=O)O)c2)o1	1.1	9	-8	-4	0.9
CCn1c(SCC(=O)C(C)(C)C)nnc1-c1ccccc1OC	1	18	-3	0	0.8
Cc1nc2c(c(=O)n1CCC1=CCCCC1)c1nc3ccccc3nc1n2/N=C/c1ccco1	0.3	35	71*	-4	0.7
COc1ccc(CCNC(=O)c2nn(C)cc2Cl)cc1	1	70*	3	1	0.3
CN(C)c1nc(N)nc(-c2cccnc2)n1	1.1	3	-5	.	1
CC(=O)Nc1cc(-c2nn(CC(=O)N3CCCCC3)c(=O)c3ccccc23)ccc1N1CCOCC1	0.9	-3	12	2	1
Cc1n[nH]c(C)c1C(=O)CC1(O)C(=O)N(Cc2ccccc2)c2ccc(Br)cc21 (configuration not stated)	0.4	99*	61*	6	0
CCn1c(SC(C)C(=O)O)nc2sc3c(c2c1=O)CCC3 (configuration not stated)	0.3	-5	74*	.	1.1
CC(C)(C)c1ccc(C(=O)Nn2c(CCC(=O)O)ccc2-c2cccs2)cc1	0.9	-14	5	2	1.1
CC(C)n1c(N2CCN(CC(=O)Nc3ccc4c(c3)OCCO4)CC2)nc2ccccc21	0.7	58*	26	-1	0.4
Cc1ccc(C(=O)NC2CCS(=O)(=O)C2)cc1S(=O)(=O)N1CCOCC1 (configuration not stated)	1.1	-15	-10	1	1.1
Cc1ccc(C(=O)N/C(=C\c2ccco2)C(=O)NCC2CCCO2)cc1C (configuration not stated)	0.9	-21	7	-2	1.2
Cc1ccccc1NC(=S)NNC(=O)c1csc2c1CCC(C)C2 (configuration not stated)	0.3	98*	66*	-1	0
Cn1c(=O)oc2cc(S(=O)(=O)NCc3ccco3)ccc21	1.1	4	-11	-7	1
COc1ccc(CNC(=O)C2=C(C)C(=O)OC23CCC(C)CC3)cc1 (configuration not stated)	0.7	55*	25	-2	0.5
COc1ccc(S(=O)(=O)n2ccc(C(C)Oc3ccc(-c4ccccc4)c(F)c3)n2)cc1 (configuration not stated)	0.1	17	92*	0	0.8
CCc1ccccc1NC(=O)C1C(c2ccccc2)C1(Cl)Cl (configuration not stated)	1.2	45	-17	4	0.5
Cc1sc(NC(=O)CSc2nnc3scc(-c4ccccc4)n23)c(C#N)c1C	1.1	10	-13	5	0.9
Cc1[nH]c2ccccc2c1C(=O)CSc1nc2cc(S(=O)(=O)N3CCCCC3)ccc2o1	0.1	60*	90*	3	0.4
O=C(CSc1nnc(-c2cccnc2)n1-c1ccccc1)Nc1ccccn1	1.1	8	-8	-3	0.9
Cc1cccc(NC(=O)c2nc(-c3ccccc3)n(-c3ccccc3)n2)c1C	0.7	20	32	-1	0.8
CCOc1ccc(OCCSc2nnnn2C2CCCCC2)cc1	0.1	57*	88*	-1	0.4
Cc1nc(SCC(=O)Nc2ccnc3ccccc23)n[nH]1	0.8	20	22	-2	0.8
Cc1c(Cc2ccccc2)c(=O)oc2c(C)c(OCc3nn[nH]n3)ccc12	0.2	-1	81*	2	1
NC(=O)C1CCN(C(=O)C2CCN(S(=O)(=O)c3ccccc3)CC2)CC1	0.8	-12	17	3	1.1
CC(=O)c1cccc(NC(=O)c2ccc(N(Cc3ccccc3C)S(C)(=O)=O)cc2)c1	.	.	.	6	.
